Assay in all cases: NCI-60 one-dose screen, 48 h (100 = growth as untreated, 0 = no growth, -100 = all killed)
In one assay the test system is HCT-15 colon. To be noted: 10 µM unless noted.
For another assay, the system named is HT29 colon. The note with it: 10 µM unless noted.
Another assay relates to SNB-75 CNS. To be noted: 10 µM unless noted.
The next assay concerns SNB-19 CNS. To be noted: 10 µM unless noted.
The next assay concerns U251 CNS. The note with it: 10 µM unless noted.
The next assay deals with PC-3 prostate. To be noted: 10 µM unless noted.
The next assay relates to SK-MEL-5 melanoma. The note with it: 10 µM unless noted.
The subject of another assay is UACC-62 melanoma. To be noted: 10 µM unless noted.
Another assay has as its system LOX IMVI melanoma. To be noted: 10 µM unless noted.
Another assay has as its system SK-MEL-28 melanoma. To be noted: 10 µM unless noted.
Another assay has as its system SK-MEL-2 melanoma. The note with it: 10 µM unless noted.
In the next assay the test system is EKVX NSCLC. The note with it: 10 µM.
The test system of the next assay is SN12C renal. The note with it: 10 µM unless noted.
In another assay the test system is UO-31 renal. The note with it: 10 µM unless noted.
The test system of the next assay is TK-10 renal. To be noted: 10 µM unless noted.
For a further assay, the system named is ACHN renal. The note with it: 10 µM unless noted.
The next assay deals with A498 renal. To be noted: 10 µM unless noted.
The subject of the next assay is CCRF-CEM leukemia. To be noted: 10 µM.
Another assay has as its system MOLT-4 leukemia. To be noted: 10 µM unless noted.

Compounds without any hit were thinned out: in the full panel of roughly 83,000, 20% have a hit.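 The endpoint reported here, percent growth, reads 100 for growth as untreated, 0 for no net growth and -100 for all cells dead.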 Unmarked numbers belong to inactive results. Calls of active or inactive are those of the source. The calls were made as follows: active = growth percent below 10; inactive = the rest.

As to `CCNc1nnc(COc2ccc(CNC(=O)CCCC/C=C/C(C)C)cc2OC)o1`, the growth with HCT-15 colon was 96.9%; with HT29 colon it was 105%; with SNB-75 CNS, 86.2%; in the assay with SNB-19 CNS, 104%; in the assay on U251 CNS, 98.3%; with PC-3 prostate it was 104%. Also, the growth with SK-MEL-5 melanoma is 102%; in the assay on UACC-62 melanoma it was 95%; in the assay with LOX IMVI melanoma, 93.2%; in the assay on SK-MEL-28 melanoma, 104%; in the assay with SK-MEL-2 melanoma, 104%; with EKVX NSCLC it was 96.7%. For the same compound, the growth in the assay with SN12C renal is 104%; in the assay with UO-31 renal, 84.2%; in the assay on TK-10 renal, 107%; in the assay with ACHN renal it was 101%; in the assay with A498 renal, 109%; in the assay with CCRF-CEM leukemia, 97.5%. The growth in the assay with MOLT-4 leukemia was 104%.

Consider `O=C(/C=C1\C(=O)N(Cc2ccc([N+](=O)[O-])cc2)c2ccccc21)c1ccc(OCCN2CCCC2)cc1`, for which the growth in the assay with HCT-15 colon was 15.4%; in the assay with HT29 colon it was 17.4%; in the assay with SNB-75 CNS, 65.3%; in the assay with SNB-19 CNS, 95.1%; in the assay with U251 CNS, 84.7%; in the assay on PC-3 prostate, 77%. The growth in the assay with SK-MEL-5 melanoma is 88.5%; in the assay on UACC-62 melanoma it was 85.8%; with LOX IMVI melanoma, 16.7%; in the assay on SK-MEL-28 melanoma it was 104%; in the assay with SK-MEL-2 melanoma it was 93.7%; in the assay on EKVX NSCLC, 71.5%. Also, the growth was 37.3% with SN12C renal; 40.8% in the assay with UO-31 renal; 82.8% with TK-10 renal; 45.7% in the assay with ACHN renal; 83.1% with A498 renal; 15.2% with CCRF-CEM leukemia. Further, in the assay on MOLT-4 leukemia, the growth was 9.27% (active).

Take `CC(C)CSc1nc(-c2ccc(F)cc2)c(C#N)c(N2CCCCC2)n1`: the growth is 92.2% in the assay on HCT-15 colon; 87.6% in the assay with HT29 colon; 100% with SNB-75 CNS; 104% in the assay on SNB-19 CNS; 93% with U251 CNS; 82% with PC-3 prostate. In addition, the growth in the assay on SK-MEL-5 melanoma is 94.3%; in the assay on UACC-62 melanoma, 82.1%; in the assay on LOX IMVI melanoma it was 92.9%; in the assay with SK-MEL-28 melanoma, 94.3%; in the assay on SK-MEL-2 melanoma, 85.5%; in the assay with EKVX NSCLC, 93.4%. Moreover, the growth with SN12C renal is 105%; in the assay with UO-31 renal, 95.3%; with TK-10 renal, 91.4%; in the assay on ACHN renal, 98.8%; with CCRF-CEM leukemia it was 94.4%; in the assay on MOLT-4 leukemia it was 95.3%.

`COc1ccc(CN2C(=O)/C(=C\C(=O)c3ccc(OCCN4CCCC4)cc3)c3ccccc32)cc1`: the growth in the assay with HCT-15 colon was 37.3%; with HT29 colon, 9.12% (active); in the assay on SNB-75 CNS, 73.2%; in the assay with SNB-19 CNS, 97.1%; with U251 CNS, 87.3%; with PC-3 prostate, 84%. The growth in the assay with SK-MEL-5 melanoma was 92.7%; in the assay with UACC-62 melanoma it was 88.7%; in the assay with LOX IMVI melanoma it was 31.7%; with SK-MEL-28 melanoma, 103%; with SK-MEL-2 melanoma, 103%; in the assay on EKVX NSCLC, 96.4%. The growth in the assay on SN12C renal is 49.8%; with UO-31 renal it was 56.5%; in the assay on TK-10 renal, 109%; in the assay with ACHN renal, 69.9%; with A498 renal, 88.8%; in the assay on CCRF-CEM leukemia it was 2.08% (active). Besides, the growth in the assay on MOLT-4 leukemia is 5.57% (active).

For the compound `Cc1nnc(/N=C2\NC(=O)/C(=C/C=C/c3ccccc3)S2)s1`, the growth with HCT-15 colon was 37%; in the assay on HT29 colon, 92.8%; in the assay with SNB-75 CNS, 66.5%; in the assay on SNB-19 CNS, 53.7%; in the assay on U251 CNS, 49.5%; in the assay with PC-3 prostate, 39.2%. The growth in the assay on SK-MEL-5 melanoma was 44.2%; with UACC-62 melanoma, 46.1%; with LOX IMVI melanoma, 44.3%; with SK-MEL-28 melanoma, 59.8%; in the assay on SK-MEL-2 melanoma it was 57.7%; with EKVX NSCLC, 67.1%. The growth in the assay on SN12C renal was 66.2%; in the assay on UO-31 renal it was 55.2%; in the assay with TK-10 renal it was 70.3%; in the assay with ACHN renal, 50.8%; in the assay on A498 renal it was 65.3%; with CCRF-CEM leukemia it was 29.8%. Further, in the assay with MOLT-4 leukemia, the growth was 43.7%.

As to `O=c1oc2ccc3ccccc3c2cc1-c1ccnc2[nH]c(=S)[nH]c(=O)c12`, the growth is 105% in the assay on HCT-15 colon; 95.3% in the assay on HT29 colon; 98.9% in the assay with SNB-75 CNS; 95% with SNB-19 CNS; 98.5% in the assay with U251 CNS; 93% in the assay on PC-3 prostate. The growth in the assay on SK-MEL-5 melanoma was 97.8%; with UACC-62 melanoma, 88.2%; with LOX IMVI melanoma, 93.1%; in the assay on SK-MEL-28 melanoma, 105%; with SK-MEL-2 melanoma, 104%; with EKVX NSCLC, 101%. Further, the growth in the assay on SN12C renal was 93.1%; in the assay on UO-31 renal it was 66.5%; in the assay with TK-10 renal it was 143%; with ACHN renal it was 107%; in the assay on A498 renal, 107%; with CCRF-CEM leukemia it was 82.6%. Also, the growth in the assay on MOLT-4 leukemia is 87.4%.

As for `CCOc1ccccc1/C=N\N=C(N/N=C/c1ccccc1OCC)N/N=C/c1ccccc1OCC`, the growth in the assay with HCT-15 colon was 13.5%; in the assay on HT29 colon it was -1.15% (active); in the assay on SNB-75 CNS, 22.3%; in the assay on SNB-19 CNS it was 21.7%; in the assay on U251 CNS, 13.4%; in the assay on PC-3 prostate, 3.92% (active). Also, the growth with SK-MEL-5 melanoma is -52.6% (active); with UACC-62 melanoma, 16.1%; with LOX IMVI melanoma, 8.71% (active); in the assay on SK-MEL-28 melanoma, 30.7%; in the assay on SK-MEL-2 melanoma, 4.07% (active); in the assay on EKVX NSCLC, 14.2%. Moreover, the growth in the assay on SN12C renal is 15.4%; with UO-31 renal, -8.3% (active); in the assay on TK-10 renal it was 27.8%; in the assay with ACHN renal, 9.67% (active); with CCRF-CEM leukemia it was 16.7%; in the assay with MOLT-4 leukemia it was 27.7%.

As to `O=C1N/C(=N\c2nnc(-c3ccc(O)cc3)s2)S/C1=C\c1ccccc1O`, the growth in the assay with HCT-15 colon was 93.3%; with HT29 colon, 115%; in the assay with SNB-75 CNS, 78.5%; in the assay on SNB-19 CNS, 93.8%; with U251 CNS it was 101%; with PC-3 prostate, 87%. Further, the growth is 99.7% with SK-MEL-5 melanoma; 97.6% in the assay with UACC-62 melanoma; 93% in the assay on LOX IMVI melanoma; 106% with SK-MEL-28 melanoma; 103% with SK-MEL-2 melanoma; 101% with EKVX NSCLC. Moreover, the growth was 93.2% in the assay with SN12C renal; 72.4% in the assay on UO-31 renal; 97.9% in the assay with TK-10 renal; 97.8% in the assay on ACHN renal; 107% in the assay on A498 renal; 95.8% in the assay on CCRF-CEM leukemia. In addition, the growth in the assay with MOLT-4 leukemia was 100%.

Values taken from PubChem BioAssay (NCI).
